According to PubChem BioAssay (Tox21):
Where “and” joins values, the source holds several entries; their conditions need not be identical. Equal values may be shown once. Some structures have more than one record in an assay (separate samples or runs), and their calls can disagree. Calls of active or inactive are those of the source. A call without a number means that no potency is given here. Unless noted, calls follow the shape of the dose curve; as a rule, active = well fitted curve in the direction sought with a large enough effect in the repeat runs; inconclusive = weak or mixed curves; inactive = no such curve, though single readings can be large; an effect the other way counts as inactive or inconclusive.

Key:
[1] = qHTS assay to identify small molecule antagonists of the glucocorticoid receptor (GR) signaling pathway - cell viability counter screen (AID 720693); also: nearly all actives have a fitted effect of over 55% in size; also: potency is read from the fitted curve at half-maximal effect
[2] = qHTS assay to identify small molecule antagonists of the androgen receptor (AR) signaling pathway - cell viability counter screen (AID 743033; also: nearly all actives have a fitted effect of over 45% in size; also: potency is read from the fitted curve at half-maximal effect)
[3] = qHTS assay to identify small molecule antagonists of the androgen receptor (AR) signaling pathway using the MDA cell line - cell viability counter screen (AID 743041; also: nearly all actives have a fitted effect of over 45% in size; also: potency is read from the fitted curve at half-maximal effect)
How it was run: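 Using the breast carcinoma line MDA-kb2 AR-luc, test chemicals were co-incubated with R1881 for 16 h; CellTiter-Fluor reagent, added at 15.5 h, provided a fluorescence measure of live cells.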

[4] = qHTS assay to identify small molecule antagonists of the thyroid receptor (TR) signaling pathway - cell viability counter screen (AID 743064); also: nearly all actives have a fitted effect of over 50% in size; also: potency is read from the fitted curve at half-maximal effect
How it was run: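 Same-well viability check: GH3.TRE-Luc cells stimulated with 1 nM T3 alongside test compound for 23.5 h, followed by CellTiter-Fluor fluorescence.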

[5] = qHTS assay to identify small molecule antagonists of the thyroid receptor (TR) signaling pathway (AID 743065); also: nearly all actives have a fitted effect of over 55% in size; also: potency is read from the fitted curve at half-maximal effect
How it was run: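 Antagonism measured as loss of luciferase signal in GH3 cells stably carrying a TRE-luciferase reporter, co-treated with compound and T3 (1 nM final) for 23.5 h at 37 C. Viability was read in the same well by CellTiter-Fluor.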

[6] = tested on: thyroid hormone receptor (rat, GH3 cells); assay: qHTS assay to identify small molecule agonists of the thyroid receptor (TR) signaling pathway (AID 743066; calls by dose curve)
[7] = qHTS assay to identify small molecule antagonists of the estrogen receptor alpha (ER-alpha) signaling pathway - cell viability counter screen (AID 743074; calls by dose curve; also: nearly all actives have a fitted effect of over 45% in size; also: potency is read from the fitted curve at half-maximal effect)
[8] = qHTS assay to identify small molecule antagonists of the estrogen receptor alpha (ER-alpha) signaling pathway using the BG1 cell line - cell viability counter screen (AID 743081);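 also: compound given together with 17beta-estradiol as the ER stimulus; nearly all actives have a fitted effect of over 45% in size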; also: potency is read from the fitted curve at half-maximal effect
[9] = target: Aromatase (Homo sapiens) (UniProt P11511); assay: qHTS assay to identify aromatase inhibitors (AID 743083); also: nearly all actives have a fitted effect of over 55% in size; also: potency is read from the fitted curve at half-maximal effect
[10] = qHTS assay to identify aromatase inhibitors - cell viability counter screen (AID 743084);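 also: cells stimulated with testosterone during compound exposure; nearly all actives have a fitted effect of over 55% in size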; also: potency is read from the fitted curve at half-maximal effect
[11] = target: Estrogen receptor (Homo sapiens) (UniProt P03372); assay: qHTS assay to identify small molecule agonists of the estrogen receptor alpha (ER-alpha) signaling pathway using the BG1 cell line (AID 743079); also: nearly all actives have a fitted effect of over 20% in size; also: potency is read from the fitted curve at half-maximal effect
[12] = qHTS assay to identify small molecule antagonists of the estrogen receptor alpha (ER-alpha) signaling pathway using the BG1 cell line (AID 743080; calls by dose curve;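 also: BG1 cells stimulated with 17beta-estradiol alongside compound; nearly all actives have a fitted effect of over 25% in size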; also: potency is read from the fitted curve at half-maximal effect)
How it was run: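 After 5 days in phenol-red-free 10% charcoal-stripped FBS medium, BG1-Luc-4E2 cells were seeded, left 24 h at 37 C, co-treated with compounds and 17beta-estradiol for 21.5 h, then assayed for viability and luciferase.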

[13] = qHTS assay for identifying genotoxic compounds that show differential cytotoxicity against isogenic chicken DT40 cell lines with known DNA damage response pathways - wild type cell line (AID 743012); also: nearly all actives have a fitted effect of over 60% in size; also: potency is read from the fitted curve at half-maximal effect
How it was run: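 Viability by ATP luminescence (CellTiter-Glo, 30 min RT) after 40 h compound treatment at 37 C/5% CO2, using 300 parental DNA repair-proficient DT40 cells per well.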

[14] = qHTS assay for identifying genotoxic compounds that show differential cytotoxicity against isogenic chicken DT40 cell lines with known DNA damage response pathways - Rev3 mutant cell line (AID 743014); also: nearly all actives have a fitted effect of over 55% in size; also: potency is read from the fitted curve at half-maximal effect
[15] = qHTS assay for identifying genotoxic compounds that show differential cytotoxicity against isogenic chicken DT40 cell lines with known DNA damage response pathways - Rad54/Ku70 mutant cell line (AID 743015); also: nearly all actives have a fitted effect of over 60% in size; also: potency is read from the fitted curve at half-maximal effect
[16] = target: Estrogen receptor (Homo sapiens) (UniProt P03372); assay: qHTS assay to identify small molecule antagonists of the estrogen receptor alpha (ER-alpha) signaling pathway (AID 743069; active = well fitted curve in the direction sought with a large enough effect in the signal ratio in the repeat runs, not every such curve was filed as active; inconclusive = weak or mixed curves, or effect the other way; inactive = no such curve, though single readings can be large or run the other way; the % refers to the signal ratio; also: potency is read from the fitted curve at half-maximal effect)
How it was run: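 Fluorescence intensity from a beta-lactamase FRET substrate served as the read-out. Cells: HEK293 with stably integrated ER-alpha-UAS-bla reporter. Agonist 17beta-estradiol was co-added with compounds; incubation 18 hr at 37C, substrate 2 hr at room temperature.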

[17] = target: Estrogen receptor (Homo sapiens) (UniProt P03372); assay: qHTS assay to identify small molecule agonists of the estrogen receptor alpha (ER-alpha) signaling pathway (AID 743075; calls by dose curve)
[18] = target: Androgen receptor (Homo sapiens) (UniProt P10275); assay: qHTS assay to identify small molecule antagonists of the androgen receptor (AR) signaling pathway using the MDA cell line (AID 743042; also: nearly all actives have a fitted effect of over 55% in size)
How it was run: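 Antagonist mode: compounds plus R1881 agonist added to MDA-kb2 AR-luc cells, incubated 16 h at 37C. Luciferase reporter luminescence quantified, with multiplexed CellTiter-Fluor readout for cell viability.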

[19] = target: Androgen receptor (Homo sapiens) (UniProt P10275); assay: qHTS assay to identify small molecule agonists of the androgen receptor (AR) signaling pathway using the MDA cell line (AID 743040; also: nearly all actives have a fitted effect of over 20% in size)
How it was run: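 Stable MMTV-luciferase reporter in MDA-kb2 cells; note the promoter carries GR as well as AR response elements. 16 h compound treatment, 37C, 0% CO2; ONE-Glo luminescence endpoint.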

Estrogen receptor (Homo sapiens), sequence (P03372 whole entry, looked up): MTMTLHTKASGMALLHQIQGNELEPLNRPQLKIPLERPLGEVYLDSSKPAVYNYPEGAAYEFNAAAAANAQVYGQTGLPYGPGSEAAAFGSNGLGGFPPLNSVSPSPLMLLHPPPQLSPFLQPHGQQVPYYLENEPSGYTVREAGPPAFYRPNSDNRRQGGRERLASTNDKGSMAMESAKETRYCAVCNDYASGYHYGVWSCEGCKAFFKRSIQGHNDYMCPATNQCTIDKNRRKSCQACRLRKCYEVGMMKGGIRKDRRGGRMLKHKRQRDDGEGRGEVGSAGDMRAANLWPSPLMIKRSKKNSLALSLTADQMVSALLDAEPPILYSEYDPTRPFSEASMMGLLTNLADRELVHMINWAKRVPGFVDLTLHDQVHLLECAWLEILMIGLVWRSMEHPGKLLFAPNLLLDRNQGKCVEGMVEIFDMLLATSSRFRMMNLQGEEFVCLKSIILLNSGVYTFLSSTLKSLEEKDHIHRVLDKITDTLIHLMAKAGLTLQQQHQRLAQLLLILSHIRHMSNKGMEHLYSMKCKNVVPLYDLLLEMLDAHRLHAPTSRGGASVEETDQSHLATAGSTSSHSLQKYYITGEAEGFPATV
Androgen receptor (Homo sapiens), sequence (P10275 whole entry, looked up): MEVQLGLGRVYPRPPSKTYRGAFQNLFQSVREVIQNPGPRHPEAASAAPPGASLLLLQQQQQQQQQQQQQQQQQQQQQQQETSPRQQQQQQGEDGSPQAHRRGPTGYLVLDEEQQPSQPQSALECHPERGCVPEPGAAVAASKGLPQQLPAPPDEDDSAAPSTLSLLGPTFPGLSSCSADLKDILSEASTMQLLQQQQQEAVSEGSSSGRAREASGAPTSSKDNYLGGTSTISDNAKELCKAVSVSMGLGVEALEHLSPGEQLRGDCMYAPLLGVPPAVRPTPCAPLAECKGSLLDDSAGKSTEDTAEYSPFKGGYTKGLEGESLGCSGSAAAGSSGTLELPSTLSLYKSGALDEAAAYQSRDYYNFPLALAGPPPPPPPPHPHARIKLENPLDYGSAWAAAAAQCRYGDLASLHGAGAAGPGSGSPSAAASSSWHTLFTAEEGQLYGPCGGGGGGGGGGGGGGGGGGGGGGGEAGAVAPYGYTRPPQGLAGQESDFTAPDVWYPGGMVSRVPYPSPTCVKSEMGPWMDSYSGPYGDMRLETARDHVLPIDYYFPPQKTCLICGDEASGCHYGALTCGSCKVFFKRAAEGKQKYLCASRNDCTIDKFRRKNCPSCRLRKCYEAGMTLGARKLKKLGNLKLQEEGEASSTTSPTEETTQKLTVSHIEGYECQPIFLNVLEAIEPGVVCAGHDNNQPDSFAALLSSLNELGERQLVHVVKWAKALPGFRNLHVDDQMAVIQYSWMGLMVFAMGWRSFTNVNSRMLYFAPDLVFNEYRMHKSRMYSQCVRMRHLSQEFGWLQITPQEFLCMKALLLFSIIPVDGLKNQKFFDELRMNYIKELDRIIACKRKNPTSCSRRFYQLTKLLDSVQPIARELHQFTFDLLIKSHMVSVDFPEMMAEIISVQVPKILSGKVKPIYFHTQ
Aromatase (Homo sapiens), sequence (P11511 whole entry, looked up): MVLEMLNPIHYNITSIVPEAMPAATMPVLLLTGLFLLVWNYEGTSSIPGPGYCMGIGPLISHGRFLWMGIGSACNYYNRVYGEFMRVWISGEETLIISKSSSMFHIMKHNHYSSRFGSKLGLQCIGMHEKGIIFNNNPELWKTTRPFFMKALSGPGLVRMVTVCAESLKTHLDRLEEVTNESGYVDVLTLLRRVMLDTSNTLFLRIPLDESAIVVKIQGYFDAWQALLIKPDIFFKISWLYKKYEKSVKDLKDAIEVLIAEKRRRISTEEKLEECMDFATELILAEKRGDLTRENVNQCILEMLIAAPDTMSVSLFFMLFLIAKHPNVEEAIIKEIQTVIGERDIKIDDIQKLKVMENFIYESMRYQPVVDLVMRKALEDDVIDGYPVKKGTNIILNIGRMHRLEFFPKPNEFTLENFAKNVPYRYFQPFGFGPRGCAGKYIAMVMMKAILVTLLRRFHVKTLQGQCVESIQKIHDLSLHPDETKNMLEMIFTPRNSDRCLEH

Row | SMILES | Potency [1] | Potency [2] | Potency [3] | Potency [4] | Potency [5] | outcome [6] | Potency [7] | Potency [8] | Potency [9] | Potency [10] | Potency [11] | Potency [12] | Potency [13] | Potency [14] | Potency [15] | Potency [16] | Potency [17] | Potency [18] | Potency [19]
1 | FC(F)(F)c1cccc(C2=CCN(CCc3ccc4ccccc4c3)CC2)c1 | inactive | inactive | inactive | inactive | inactive | inactive | inactive | inactive | inactive | inactive |  |  |  |  |  |  |  |  | 
2 | O=[N+]([O-])c1c2ccccc2cc2ccccc12 | inactive | inactive | inactive |  |  | inactive |  |  | inactive | inactive | 42.9 µM (active) |  |  |  |  |  |  |  | 
3 | Clc1ccc(CCC(Cn2ccnc2)Sc2c(Cl)cccc2Cl)cc1 (centres undefined) | inactive |  | inactive | inactive |  | inactive | inactive | inactive | 12.7 µM (active) | inactive |  | inactive |  |  |  |  |  |  | 
4 | CSCCCN=C=S |  | inactive | inactive | inactive |  | inactive | inactive | inactive |  |  |  |  | 48.6 µM (active) | 27.3 µM (active) | 43.3 µM (active) |  |  |  | 
5 | O=C(O)C1C2CCC(O2)C1C(=O)O (centres undefined) |  | inactive | inactive | inactive |  | inactive | inactive | inactive |  |  |  |  | inactive | inactive | inactive |  |  |  | 
6 | CC(C)CCCCCCCOP(=O)(Oc1ccccc1)Oc1ccccc1 | inactive |  |  | 27.4 µM (active) | 30.8 µM (active) |  | inactive | inactive | inactive | inactive | inactive | inactive |  |  |  | inactive | inactive |  | 
7 | O=C(CCCN1CCC2(CC1)C(=O)NCN2c1ccccc1)c1ccc(F)cc1 | inactive |  | inactive |  |  | inactive |  |  | 29.8 µM (active) |  |  |  |  |  |  | 8.49 µM [inconclusive] (active) | inactive |  | 
8 | Nc1ccccc1C(=O)Oc1ccc2ccccc2c1 | inactive | inactive | inactive | inactive | inactive |  | inactive | inactive | inactive | inactive | 4.33 µM (active) |  |  |  |  |  | inactive | inactive | 
9 | C[C@@H]1O[C@@H](O[C@@H]2C=C3CC[C@@H]4[C@H](CC[C@]5(C)[C@@H](c6ccc(=O)oc6)CC[C@]45O)[C@@]3(C)CC2)[C@H](O)[C@H](O)[C@H]1O | 0.091 µM (active) |  | inactive | inactive | inactive | inactive |  | inactive | inactive | inactive |  |  |  |  | 0.127 µM (active) |  |  |  | 
10 | C=CCC1=C(C)C(OC(=O)C2C(C=C(C)C)C2(C)C)CC1=O (centres undefined) | 46.3 µM (active) |  |  | 49.3 µM (active) | 25.8 µM (active) | inactive | 46.3 µM (active) |  | 47.2 µM (active) | 25.8 µM (active) |  | 36.4 µM (active) |  |  | 18.7 µM (active) | 58.3 µM [fluorescent] (active) | inactive |  | 
11 | [CH3][Hg][Cl] | 19.5 µM (active) | inactive |  | 0.861 µM (active) | 1.22 µM (active) |  | inactive | 34.3 µM (active) | 27.2 µM (active) | 24.3 µM (active) | inactive |  |  |  | 48.4 µM (active) |  |  | inactive | inactive
12 | CN(C)C(=S)[S-].CN(C)C(=S)[S-].[Cu+2] | 2.67 µM (active) |  |  | 1.49 µM (active) |  |  | 6.7 µM (active) | 1.49 µM (active) | 1.49 µM (active) | 1.87 µM (active) |  |  |  |  |  |  |  |  | 
13 | CN(C)C1CSSSC1 | inactive | inactive |  | inactive | inactive | inactive | inactive | inactive | inactive | inactive | inactive | inactive |  |  | 21.7 µM (active) | inactive | inactive |  | 
14 | CN(C)S(=O)(=O)N(SC(F)(Cl)Cl)c1ccccc1 |  | 3.47 µM (active) | 24.3 µM (active) | 1.22 µM (active) | 1.22 µM (active) |  |  |  | 3.44 µM (active) | 27.3 µM (active) |  |  | 0.109 µM (active) | 0.154 µM (active) | 0.109 µM (active) |  |  |  | 
15 | [Cd+2].[Cl-].[Cl-] |  | 24.8 µM (active) | inactive | 24.5 µM (active) and 30.6 µM (active) | 27.5 µM (active) and 38.6 µM (active) | inactive |  |  | 54.9 µM (active) and inactive | 24.5 µM (active) |  |  | 19.5 µM (active) and 24.3 µM (active) | 13.8 µM (active) and 27.3 µM (active) | 13.8 µM (active) and 24.3 µM (active) |  |  |  | 
16 | O=C(CBr)c1ccc(O)cc1 | inactive | inactive | inactive | inactive | inactive | inactive | inactive | inactive | inactive | inactive |  |  |  |  |  |  |  |  | 
